# Measured values reported in PubChem BioAssay (NCATS).
# Records with an inconclusive call do not appear. A call without a number means that no potency is given here. Activity calls are given as the source filed them. Calls follow the shape of the dose curve; as a rule, active = well fitted inhibition curve with a large enough effect; inconclusive = small, poorly fitted or top-dose-only effect; inactive = no such curve, though single readings can be large or run the other way.
# Assay: qHTS for Inhibitors of the Aldehyde Dehydrogenase Family (ALDH1A2, ALDH1A3, ALDH2, ALDH3A1) (AID 2061307); also: nearly all actives have a fitted effect of over 50% in size; as to potency: test system not described further here
# Details: ALDH inhibition qHTS; series mostly up to 50.3 µM
# Potency is read from the fitted curve at half-maximal effect.
row,Structure (SMILES),Potency
1,CNc1nc2c(s1)C(c1ccccc1Cl)CC(=O)N2 (stereo not given),11.3 µM (active)
2,O=C(Nc1ccc(S(=O)(=O)N2CCOCC2)cc1)c1ccc(CN2CCc3ccccc3C2)cc1,inactive
3,O=C(Nc1ccc(C(=O)N2CCCC2)cc1)c1cccc(Cl)c1,inactive
4,Fc1ccc(CN2CCC(N(CCc3ccccc3)Cc3ccccc3)CC2)cc1,inactive
5,O=C1C(=O)N(Cc2ccccc2)c2ccccc21,1.79 µM (active)
6,O=C(c1cccs1)c1no[n+]([O-])c1C(=O)c1cccs1,1.59 µM (active)
7,CCOc1ccc(CNc2ccc3ccccc3c2)cc1,2.83 µM (active)
8,O=C(O)c1csc(-n2[nH]c(-c3ccc(F)c(F)c3)cc2=O)n1,inactive
9,Cc1cc(NS(=O)(=O)c2ccc(NCCc3ccc(Cl)c(Cl)c3)cc2)no1,2.83 µM (active)
10,O=C(Nc1cccc(C(F)(F)F)c1)c1ccccc1NCc1ccccc1,inactive
11,COc1ccc(-n2c(C)cc(C3=NNC(=NC4CC4)SC3)c2C)cc1,4.49 µM (active)
12,Cc1ccc(CNc2ncnc3c2oc2ccccc23)cc1,inactive
13,C[S+](=O)([O-])c1ccc(-c2nnc3ccc(C(=O)NCc4cccs4)cn23)cc1,inactive
14,COc1ccc(-n2c(CSCc3ccccc3)c(C(C)=O)c3cc(O)ccc32)cc1,inactive
15,COc1ccc(N2CCN(C(=O)c3cnc(N4CCCCC4)c4ccccc34)CC2)cc1,inactive
16,CC(=O)c1ccc(NC(=O)c2cnn(-c3cccc(F)c3)c2-n2cccc2)cc1,inactive
17,C=CCOc1c(Cl)cc(CNc2ccc(N(C)C)cc2)cc1OC,0.449 µM (active)
18,CC(C)(C)OC(=O)NC1CCN(c2nc(Br)cs2)CC1,inactive
19,O=C(Nc1cccnc1Cl)c1cc(-c2cccc(Cl)c2)on1,inactive
20,Cc1sc(NC(=O)Cc2ccc3c(c2)OCO3)nc1-c1ccc2c(c1)CCN2C(=O)c1cncn1C,7.94 µM (active)

row,Structure (SMILES),Potency
1,COc1ccc(OC)c(-n2c3c(cc(-c4nnn(-c5ccc(Cl)cc5)n4)c2=O)C(=O)CC(C)(C)C3)c1,5.04 µM (active)
2,O=C([C@H](NS(=O)(=O)c1ccc2[nH]c(=O)ccc2c1)c1ccc(F)cc1)N(Cc1ccco1)Cc1cccs1,25.2 µM (active)
3,O=C(CCCCc1cn(-c2cc3ccc(O)cc3oc2=O)nn1)NCCOCCOCCOc1ccc(-n2ncc3c2CCCC3NC(=O)c2ccccn2)cc1 (stereo not given),2.82 µM (active)
4,CCN(CC)C(=O)c1ccc(S(=O)(=O)N2CCC(c3nc4ccccc4s3)CC2)cc1,inactive
5,Cc1csc(-c2cccc(C(=O)Nc3ccc(F)c(F)c3F)c2)n1,inactive
6,COCc1ccc(-c2nn(Cc3ccccc3)c3ccccc23)o1,11.3 µM (active)
7,Cn1ccc(=Nc2ccc(NC(=O)c3ccc(N=c4ccn(C)c5ccc([N+](=O)[O-])cc45)cc3[N+](=O)[O-])cc2)cc1,5.65 µM (active)
8,COc1ccccc1CNc1ccc(N2CCCCC2)cc1,2.52 µM (active)
9,C=Cc1cc(NC(=O)CN)cc(-c2nn3c(=O)cc(N4CCNCC4)nc3s2)c1,inactive
10,O=Cc1ccc(N2Cc3ccccc3C2)cc1,inactive
11,O=C(O)c1cc(-c2cccs2)nc2cc(Br)ccc12,10.1 µM (active)
12,NCC(=O)Nc1cc(O)cc(-c2nn3c(=O)cc(N4CCNCC4)nc3s2)c1,inactive
13,Cc1ncccc1NC(=O)c1cccs1,inactive
14,COc1ccc(NC(=O)c2ccc3ccccc3n2)cc1S(N)(=O)=O,inactive
15,COc1ccc(C(=O)c2c(C)n(CC(=O)O)c3cc(OC)ccc23)cc1,inactive
16,FC(F)(F)c1ccc(CNc2nc(-c3ccncc3)nc3ccccc23)cc1,4.47 µM (active)
17,Nc1c(Cc2ccc(S(N)(=O)=O)cc2)c(-c2ccccc2)nn1-c1nc(C(=O)O)co1,inactive
18,Cn1c(=O)n(C)c2cc(N3CCCC3)c(NC(=O)Nc3ccccc3)cc21,inactive
19,NS(=O)(=O)c1ccc(Cc2cn(-c3nc(C(=O)O)cs3)c3cc(C(=O)N4CCOCC4)ccc23)cc1,inactive
20,N#CCc1c(Cc2ccc(S(N)(=O)=O)cc2)c(-c2ccccc2)nn1-c1nc(C(=O)O)cs1,inactive
